Compounds without any hit were thinned out: in the full panel of roughly 83,000, 20% have a hit.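 Method: cells in 96-well plates; compound added at one concentration; 48 h incubation; percent growth measured; values under 10 scored active.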 Unmarked numbers belong to inactive results. Activity calls are given as the source filed them.

The test system of this assay is OVCAR-5 ovarian. The experiment in a line: NCI-60 one-dose screen, 48 h (100 = growth as untreated, 0 = no growth, -100 = all killed). The following applies: 10 µM unless noted.
Turning to `CC1(C)CC[C@]2(C(=O)N3CCOCC3)CC[C@]3(C)C(=CC[C@@H]4[C@@]5(C)C/C(=C/c6ccncc6)C(=O)C(C)(C)[C@@H]5CC[C@]43C)[C@@H]2C1`, the growth is 30.3%.

For `O=C(Nc1cccnc1Nc1ccc(Cl)cc1)c1cn(Cc2ccc(F)cc2)nn1`, the growth was 105%. Next, `C=C1C(=O)O[C@H]2[C@H]1CC/C(CNC(=O)c1cc3ccccc3[nH]1)=C\CC[C@@]1(C)O[C@@H]21`: -46% (active). Next, `C=CCN=C(N)SCCCCCCSC(N)=NCC=C`: 97.5%; `CNC(=O)c1c(NC(=O)c2ccc(C(C)(C)C)cc2)sc2c(CN(C)C)c(O)ccc12`: -30.9% (active).

Take `COc1ccc(C/C(C)=C(\c2ccc(O)cc2)c2ccc(OCCN3CCCC3)cc2)cc1`: the growth was 99.1%. Next, `S=c1ssnc1-c1cccs1`: 115%. The value for `COc1cc(/C=C/c2cc(/C=C/c3ccc(O)c(OC)c3)n(C(=O)Nc3ccc(F)cc3)n2)ccc1O` was 31.3%. With `COc1cc2c3c(n(CCCCNCCCn4c5c(c6cc(OC)c(OC)cc6c4=O)C(=O)c4cc6c(cc4-5)OCO6)c(=O)c2cc1OC)-c1cc2c(cc1C3=O)OCO2`, the growth was 98.6%. For `COc1cc(-c2cc(-c3ccc(Nc4ncnc5cc(Cl)ccc45)cc3)nc(N3CCN(C)CC3)n2)cc(OC)c1OC`, the growth is 103%. Next, `COc1cc(C(=O)/C=C/c2ccc(N3CCN(C)CC3)cc2)cc(OC)c1OC`: 96.5%; `Cc1ccc2[nH]c(=O)c3c(c2c1)OC(N)=C(C#N)C31C(=O)c2cccc3cccc1c23` (stereo not given): 97.4%; `Cn1c(=O)c2c(nc(NC3=NS(=O)(=O)c4ccccc43)n2Cc2ccccc2)n(C)c1=O`: 99.6%.

Regarding `COc1ccc(C/C(C)=C(/c2ccc(OCCN3CCCCCC3)cc2)c2ccc(OC(=O)NCc3ccccc3)cc2)cc1`, the growth was 91.5%. Next, `Cn1cc(-c2csc(-c3cn(C(=O)OC(C)(C)C)c4ccccc34)n2)c2ccnc(Cl)c21`: 51.3%. The value for `CCN(C(=O)N1CCN(c2cc3c(cc2F)c(=O)c(C(=O)O)cn3C2CC2)CC1)c1nc(-c2ccc(C)cc2)cs1` was 21.7%.

`COC(=O)c1nc(-c2ccccc2)oc1S(=O)(=O)N1CCC(C(N)=O)CC1`: the growth was 76.7%. The value for `CCCCSCC(=O)c1ccccc1` was 95.2%; that for `Cc1ccc(Nc2nc(-c3ccc(F)cc3)c(C#N)c(=O)n2C)cc1` was 63.4%; that for `COc1cccc(OC)c1Oc1c(-c2nc3ccccc3s2)c(C)nn1-c1ccccc1` was 73.8%. The value for `Cc1ccccc1CNc1c2ccccc2nc2ccccc12` was 36.7%.

With `COc1ccc2nc3ccccc3c(NCc3ccc(F)cc3)c2c1`, the growth was 18.1%. Next, `O=C1NC(=O)c2c1c1c3ccccc3[nH]c1c1oc3cc(Br)ccc3c21`: 98.9%; `COc1ccc(-c2nnc(SCC(=O)Nc3ccc(/C(C)=N\O)cc3)n2-c2ccccc2)cc1OC`: 97%. The value for `CC1=CCC[C@@H]2C1(C)CC[C@H](C)[C@@]2(C)CC1=CC(=O)C(SC(C)(C)C)=CC1=O` (stereo not given in full) was 68%; that for `CCn1cc(CNc2ccc(C(=O)Nc3cc4cc(OC)c(OC)cc4c(C)n3)cc2)c(C)n1` was 72.9%.

`CCCCN1C(=O)/C(=c2\sc3n(c2=O)NC2C(N=3)N(CC)C(=O)N2CC)c2ccccc21` (stereo not given): the growth is 48.4%.

Turning to `NC(=O)c1c(NC(=O)c2ccc(Cl)cc2)sc2c1CCC(=O)C2`, the growth is 86.5%.

Consider `CC1(C)CC[C@]2(C(=O)O)CC[C@]3(C)C(=CC[C@@H]4[C@@]5(C)C[C@@H](Cc6cn([C@@H]7O[C@H](CO)[C@@H](O)[C@H](O)[C@H]7O)nn6)[C@H](O)C(C)(C)[C@@H]5CC[C@]43C)[C@@H]2C1`, for which the growth was 102%. `CCNCc1ccc(O)c2ncccc12`: the growth is 64.7%.

As for `CC(C)c1ccc(C(=O)Nc2sc3cc(O)ccc3c2C#N)cc1`, the growth is 87.8%.

As to `CCOC(=O)c1c(NC(=O)CSc2n[nH]c3nc4ccccc4n23)sc(CC)c1C`, the growth was 82%.

`COc1cccc(/C=C/C(=O)c2cc3c(N)c(C(=O)Nc4cccc(Cl)c4C)sc3nc2C)c1`: the growth is 7.92% (active). In the case of `Cc1nn(-c2ccccc2)c(N2CCCCC2)c1/C=N/NC(=O)Cn1c(=O)sc2ccccc21`, the growth is 82.9%. As to `COC(=O)Cc1nc(C#N)c(N(C)C)o1`, the growth is 94.7%. Next, `N=C(N)c1ccc(-c2ccc(-c3ccc(Cl)cc3Cl)s2)cc1F`: -7.4% (active); `C/C(C=O)=C\c1ccc2c(c1)OCO2`: 110%; `Cc1ccc(/C=C(\C#N)C(=O)Nc2ncc(Cc3cc(Cl)ccc3Cl)s2)o1`: 69.6%. Turning to `C[C@@H]1CC[C@@]2(OC1)O[C@H]1C[C@H]3[C@@H]4CC=C5C[C@@H](O[C@@H]6O[C@H](CO)[C@@H](O[C@@H]7O[C@@H](CO)[C@H](O)[C@H]7O)[C@H](O)[C@H]6O[C@@H]6O[C@@H](C)[C@H](O)[C@@H](O)[C@H]6O)CC[C@]5(C)[C@H]4CC[C@]3(C)[C@H]1[C@@H]2C`, the growth is -87.7% (active). Next, `CCOC(=O)c1cn2ncnc(Oc3ccc(NC(=O)NC4CC4)c(F)c3)c2c1C`: 103%.

The record behind these values is PubChem BioAssay (NCI).
